# In the supplement of paper PMC11172423:
# A number with no mark means an inactive call.
# Tested on: Madurella mycetomatis MM55
# Assay: growth relative to untreated control; higher = less inhibition, active = 20 or less
# Details: 25 µM
# Description: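 Hyphal fragments of M. mycetomatis MM55 or F. senegalensis CBS197.79 in RPMI 1640/MOPS were exposed to each MMV COVID Box or Global Health Priority Box compound at 100 or 25 µM for 7 days at 37 °C. Viability was read with MTS (490 nm, M. mycetomatis) or resazurin (600 nm, F. senegalensis), background-corrected with a medium-only control and expressed as % growth relative to the untreated growth control. Inhibition of more than 80% was taken as growth inhibition.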
row,SMILES,growth
1,CCCC(CCC)C(=O)O,76%
2,CC(=O)c1nn(-c2c(Cl)cc(C(F)(F)F)cc2Cl)c(N)c1S(C)=O (stereo not given),119%
3,CC(C)Nc1cc2c(cn1)nc(Nc1cc(Cl)cc(C#N)c1)n2C1CCNCC1,106%
4,CN(C)CCN1CCCN(c2ccnc3ccsc23)CC1,76%
5,CC(C)C[C@H](NC(=O)[C@@H](NC(=O)c1cccc(-c2ccccc2)n1)[C@@H](C)O)B(O)O,99.4%
6,CCC(C)(C)n1nnnc1C(c1cc2ccc(C)cc2[nH]c1=O)N1CCN(c2ccccc2)CC1 (stereo not given),76.6%
7,CC(C)(C)NC(=O)N[C@H](C(=O)N1C[C@H]2[C@@H]([C@H]1C(=O)NC(CC1CCC1)C(=O)C(N)=O)C2(C)C)C(C)(C)C (stereo not given in full),103%
8,CCN(CC)CCNc1nc(Nc2cccc(OC)c2)c2cnn(-c3ccccc3)c2n1,5.18% (active)
9,NC(=O)C(c1ccccc1)(c1ccccc1)[C@@H]1CCN(CCc2ccc3c(c2)CCO3)C1,106%
10,Cc1nn(-c2cccc(Cl)c2)c2c1C(C(=O)c1ccc3c(c1)OCO3)CC(=O)N2 (stereo not given),68.8%
11,C=CC(=O)Nc1cc(Nc2nccc(-c3cn(C)c4ccccc34)n2)c(OC)cc1N(C)CCN(C)C,3.84% (active)
12,Fc1cccc(-c2ccc3c(c2)CC(NCc2c[nH]c4cnccc24)C3)c1 (stereo not given),5.29% (active)
13,CC(C)(C)c1nn(-c2ccc(Cl)cc2)c2[nH]c(=O)c(CNCc3ccc4c(c3)OCO4)cc12,5.51% (active)
14,COc1cccc(OC2CCN(C(=O)c3cc(C(C)(C)C)nn3Cc3ccccc3)CC2)c1,87.4%
15,CCS(=O)(=O)N1CC(CC#N)(n2cc(-c3ncnc4[nH]ccc34)cn2)C1,94.3%
16,CCc1ccc2c(c1O)CCN(C)C2Cc1ccccc1Cl (stereo not given),21.4%
17,Cc1ccc(C)c2sc(N(CCCn3ccnc3)C(=O)c3ccco3)nc12,5.97% (active)
18,CN[C@@H]1[C@H](O)[C@H](NC)[C@H]2O[C@@]3(O)C(=O)C[C@@H](C)O[C@H]3O[C@@H]2[C@H]1O,99.5%
19,CN1[C@H]2CC[C@H]1CC(OC(c1ccccc1)c1ccccc1)C2 (stereo not given in full),82.4%
20,O=c1c(Cl)c(OCc2ccc(Cl)nc2)cnn1-c1ccc(Cl)c(Cl)c1,61.7%

# Same assay, conditions: 100 µM
row,SMILES,growth
1,CCCC(CCC)C(=O)O,79.4%
2,CC(=O)c1nn(-c2c(Cl)cc(C(F)(F)F)cc2Cl)c(N)c1S(C)=O (stereo not given),107%
3,CC(C)Nc1cc2c(cn1)nc(Nc1cc(Cl)cc(C#N)c1)n2C1CCNCC1,79.1%
4,CN(C)CCN1CCCN(c2ccnc3ccsc23)CC1,79.5%
5,CC(C)C[C@H](NC(=O)[C@@H](NC(=O)c1cccc(-c2ccccc2)n1)[C@@H](C)O)B(O)O,88.5%
6,CCC(C)(C)n1nnnc1C(c1cc2ccc(C)cc2[nH]c1=O)N1CCN(c2ccccc2)CC1 (stereo not given),91.7%
7,CC(C)(C)NC(=O)N[C@H](C(=O)N1C[C@H]2[C@@H]([C@H]1C(=O)NC(CC1CCC1)C(=O)C(N)=O)C2(C)C)C(C)(C)C (stereo not given in full),81.9%
8,CCN(CC)CCNc1nc(Nc2cccc(OC)c2)c2cnn(-c3ccccc3)c2n1,4.88% (active)
9,NC(=O)C(c1ccccc1)(c1ccccc1)[C@@H]1CCN(CCc2ccc3c(c2)CCO3)C1,79.1%
10,Cc1nn(-c2cccc(Cl)c2)c2c1C(C(=O)c1ccc3c(c1)OCO3)CC(=O)N2 (stereo not given),88.3%
11,C=CC(=O)Nc1cc(Nc2nccc(-c3cn(C)c4ccccc34)n2)c(OC)cc1N(C)CCN(C)C,2.43% (active)
12,Fc1cccc(-c2ccc3c(c2)CC(NCc2c[nH]c4cnccc24)C3)c1 (stereo not given),5.16% (active)
13,CC(C)(C)c1nn(-c2ccc(Cl)cc2)c2[nH]c(=O)c(CNCc3ccc4c(c3)OCO4)cc12,6.74% (active)
14,COc1cccc(OC2CCN(C(=O)c3cc(C(C)(C)C)nn3Cc3ccccc3)CC2)c1,118%
15,CCS(=O)(=O)N1CC(CC#N)(n2cc(-c3ncnc4[nH]ccc34)cn2)C1,80.3%
16,CCc1ccc2c(c1O)CCN(C)C2Cc1ccccc1Cl (stereo not given),6.23% (active)
17,Cc1ccc(C)c2sc(N(CCCn3ccnc3)C(=O)c3ccco3)nc12,7.8% (active)
18,CN[C@@H]1[C@H](O)[C@H](NC)[C@H]2O[C@@]3(O)C(=O)C[C@@H](C)O[C@H]3O[C@@H]2[C@H]1O,71.3%
19,CN1[C@H]2CC[C@H]1CC(OC(c1ccccc1)c1ccccc1)C2 (stereo not given in full),84.3%
20,O=c1c(Cl)c(OCc2ccc(Cl)nc2)cnn1-c1ccc(Cl)c(Cl)c1,62.1%
